Screen size: about 410,000 compounds; about 7,200 (1.8%) were called active. Not shown: some 7% with an inconclusive outcome. Many of the other results were omitted from the sample, so actives are more common in it than they were. Unmarked numbers belong to inactive results. The call rests on the fitted dose curve; in most records, active means well fitted activation curve with a large enough effect; inconclusive means small, poorly fitted or top-dose-only effect, or another doubt; inactive means no such curve, though single readings can be large or run the other way.
Test: qHTS of TDP-43 Inhibitors; further: nearly all actives have a fitted effect of over 50% in size; on growth rescue (activation): % of control where 0% means no effect
Details: TDP-43 expressing yeast growth rescue, BacTiter-Glo, 24 h; series mostly up to 46.1 µM; growth rescue (activation): at the top concentration
In short: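 In this qHTS, compounds that restore growth of yeast expressing TDP-43 appear as activators. Cells (OD600=0.02, galactose medium, raffinose-pregrown) are incubated with compound 24 hr at 30 deg C and growth is quantified by BacTiter-Glo.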
Potency means the concentration at half of the fitted maximal effect.

Row | SMILES | growth rescue (activation) [%] | Potency
1 | Cn1c(C(=O)Nc2cccc(C(F)(F)F)c2)cc2c(=O)n3ccccc3nc21 | 15 | –
2 | Cc1nn2c(=O)cc(COC(=O)c3ccccc3NC(=O)COc3ccccc3C)nc2s1 | 19.1 | –
3 | O=C(c1ccccc1)c1ccc2nc(N3CCCCC3)c3nncn3c2c1 | – | 20 µM (active)
4 | Cc1ccc(C(=O)Nc2cc3c(cc2N2CCCC2)n(C)c(=O)c(=O)n3C)cc1 | -6.47 | –
5 | CCOC(=O)c1cnc2c(C)cc(C)cc2c1Nc1ccc(N2CCOCC2)cc1 | 22.4 | –
6 | Cc1nc(-c2ccc(F)cc2)c(CC(=O)N2CCN(S(=O)(=O)c3ccc(F)cc3)CC2)s1 | 23.4 | –
7 | O=C(Nc1ccc(S(=O)(=O)N2CCC(c3nc4ccccc4s3)CC2)cc1)c1ccccc1F | 26.8 | –
8 | CC(=O)Nc1ccc(NC(=O)COc2ccccc2C(=O)Nc2cccc(Cl)c2Cl)cc1 | 7.69 | –
9 | Cc1ccc(-c2nn3c(=O)cc(CN4CCN(C(=O)Nc5cccc(C(F)(F)F)c5)CC4)nc3s2)cc1 | 21.4 | –
10 | O=C(Cn1c(=O)n(-c2ccc(F)cc2)c(=O)c2sccc21)Nc1cccc(C(F)(F)F)c1 | 7.37 | –
11 | O=C(Cc1ccc(Cl)cc1)Nc1ccc2nn(-c3ccc(Cl)cc3)nc2c1 | 5.59 | –
12 | O=C(COc1ccc2ccc(=O)oc2c1)NCC(O)c1ccccc1 (configuration not stated) | 8.96 | –
13 | Cc1nn(-c2ccccc2)c(Cl)c1C(=O)Nc1ccccc1 | – | 11.2 µM (active)
14 | COc1cc(C(=O)Nc2ccc(-n3c(C)nc4ccccc4c3=O)cc2)cc(OC)c1OC | 0 | –
15 | Cc1ccccc1OCC(=O)Nc1ccc(N2CCN(C(=O)C(C)C)CC2)c(Cl)c1 | – | 25.1 µM (active)
16 | COc1ccc(NS(=O)(=O)c2cc3c4c(c2)CC(=O)N4CCC3)cc1Cl | 5.28 | –
17 | O=C(COc1ccc(Cl)cc1)Nc1ccccc1OCc1cc(=O)n2ccccc2n1 | 12.3 | –
18 | CCOCCc1nn2c(=O)cc(COC(=O)CNC(=O)c3ccc(C(C)(C)C)cc3)nc2s1 | – | inactive
19 | CN=C(c1ccccc1)c1c(C)cccc1C | 18 | –
20 | CCOc1ccccc1NC(=O)c1ccc2c(c1)CCN2S(=O)(=O)c1ccc(C)cc1 | -0.207 | –
21 | Cc1ccc(NC(=O)CSc2nnc3[nH]c(=O)cc(C)n23)cc1Cl | 21.8 | –
22 | CCCc1nc2c3ccccc3ccn2c1Cc1ccccc1C(F)(F)F | -67.8 | –
23 | CCC(c1nnnn1-c1ccc2c(c1)OCCO2)N1CCN(c2ccc(C(F)(F)F)cn2)CC1 (configuration not stated) | – | 22.4 µM (active)
24 | COc1ccc(Cn2ccn(Cc3cccc(OC)c3)c(=O)c2=O)cc1 | 14.9 | –
25 | COc1ccc(-c2csc(-c3c(N)c(C(=O)c4ccc(OC)c(OC)c4)n4ccccc34)n2)cc1 | 9.93 | –
26 | O=C(c1ccc2c(c1)N(Cc1ccccc1F)C(=O)c1ccccc1S2(=O)=O)N1CCOCC1 | -5.9 | –
27 | CCN1CCN(C2CCCCC2NS(=O)(=O)c2ccc(Cl)cc2)CC1 (configuration not stated) | 17.9 | –
